Measurements as given in publication PMC4336329 (PLoS ONE, 2015).
In all, about 310,000 compounds went through this assay and about 14,000 (4.5%) showed an effect of 50% or more. Effects have a minus sign here. The full list was thinned out, with strong results kept by preference.

Each molecule was assayed against human ether-à-go-go-related gene (hERG) potassium channel (human, UniProt Q12809) (assay: primary screen, population patch clamp on CHO cells stably expressing hERG; higher = less effect of the substance).
Sequence of human ether-à-go-go-related gene (hERG) potassium channel (Q12809 whole entry, looked up): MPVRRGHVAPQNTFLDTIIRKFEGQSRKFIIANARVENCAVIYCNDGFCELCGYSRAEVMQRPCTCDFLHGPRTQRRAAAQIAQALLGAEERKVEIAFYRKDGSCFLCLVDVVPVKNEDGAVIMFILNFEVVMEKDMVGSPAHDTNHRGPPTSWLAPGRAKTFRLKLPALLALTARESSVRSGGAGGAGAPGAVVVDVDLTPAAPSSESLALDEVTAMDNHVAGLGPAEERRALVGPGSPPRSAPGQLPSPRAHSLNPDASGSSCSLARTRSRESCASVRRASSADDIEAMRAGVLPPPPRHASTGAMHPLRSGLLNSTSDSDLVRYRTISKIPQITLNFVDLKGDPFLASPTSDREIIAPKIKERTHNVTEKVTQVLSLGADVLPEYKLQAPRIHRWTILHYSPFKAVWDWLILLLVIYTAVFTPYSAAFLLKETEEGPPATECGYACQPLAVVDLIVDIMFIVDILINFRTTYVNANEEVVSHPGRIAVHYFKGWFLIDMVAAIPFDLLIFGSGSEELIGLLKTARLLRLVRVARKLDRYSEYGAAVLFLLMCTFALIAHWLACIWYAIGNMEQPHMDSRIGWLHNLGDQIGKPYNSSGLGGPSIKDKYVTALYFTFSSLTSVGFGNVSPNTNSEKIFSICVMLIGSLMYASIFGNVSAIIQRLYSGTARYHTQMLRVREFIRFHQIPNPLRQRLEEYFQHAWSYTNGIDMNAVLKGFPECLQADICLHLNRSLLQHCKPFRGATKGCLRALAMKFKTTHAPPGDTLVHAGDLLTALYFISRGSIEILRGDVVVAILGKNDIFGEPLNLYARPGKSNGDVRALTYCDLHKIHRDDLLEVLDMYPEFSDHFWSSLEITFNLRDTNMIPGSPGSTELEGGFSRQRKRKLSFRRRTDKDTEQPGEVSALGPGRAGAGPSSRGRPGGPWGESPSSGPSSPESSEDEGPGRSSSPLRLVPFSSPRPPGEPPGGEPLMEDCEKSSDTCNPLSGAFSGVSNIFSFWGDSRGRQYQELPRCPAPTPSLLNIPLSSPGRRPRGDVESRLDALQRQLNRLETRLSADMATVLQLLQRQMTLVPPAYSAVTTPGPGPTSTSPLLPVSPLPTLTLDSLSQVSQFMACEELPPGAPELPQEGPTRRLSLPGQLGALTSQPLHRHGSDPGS
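Also: peak tail current of the secondary pulse compared with the same well before compound.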

Structure (SMILES)	hERG current change (%, negative = inhibition) at 10uM [%]
C=CCCC1(C)C(=O)N(c2ccccc2)c2ccccc21 (stereo not shown)	-3.56
CCC(C)NC(=O)CCC(=O)Nc1ccc2nc(N3CCOCC3)cc(C)c2c1 (stereo not shown)	2.55
Cc1cc(NC(=O)COc2ccc(F)c(Cl)c2)no1	17.7
N#Cc1ccccc1NC(=O)CSc1ccc([N+](=O)[O-])cn1	13.1
Cc1ccc(C(=O)N/N=C2\CCSC2)cc1[N+](=O)[O-]	-2.95
CCCCN(CC)CCNC(=O)c1cc2c(-c3ccc(Cl)cc3)nn(C)c2s1	-74.8
O=C(NCc1ccccc1Cl)c1ccc2c(c1)SC1=NS(=O)(=O)CCN12	-7.44
CCc1ccc2nc(N=C(N)N)nc(C)c2c1	-14.3
Cc1nn(C)cc1C(C)NC(=O)c1cc(COc2cccc3cnccc23)on1 (stereo not shown)	13.9
O=C(c1ccc(-c2ccc([N+](=O)[O-])cc2)o1)N1CCCC(C(F)(F)F)C1 (stereo not shown)	-17
Cc1ccc(Cn2nnnc2CN2CCC(O)(c3ccc(F)cc3)CC2)cc1	-7.64
COC(=O)c1cn(Cc2cccnc2)c(=O)c2ccccc12	3.15
COc1cc(OC)cc(C(=O)O/N=C(\N)c2ccccn2)c1	7.21
O=C(c1ccc(Cl)c([N+](=O)[O-])c1)N1CCN(C(=O)c2ccco2)CC1	-41.6
COc1ccccc1OCC(=O)NCCc1nc2ccccc2[nH]1	2.13
Cc1ccc(C(CC(=O)N2CCCC2)c2ccccc2)c(O)c1 (stereo not shown)	4.04
Cl.N=C(N)SCc1ccc(O)c([N+](=O)[O-])c1	-0.169
Cc1ccc(S(=O)(=O)N2CCN(c3ccc([N+](=O)[O-])c4cccnc34)CC2)cc1	-9.52
Cc1ccccc1NC(=O)COc1coc(CN2CCN(Cc3ccccc3)CC2)cc1=O	-53.3
COCCCNC(=O)CSc1nc2ccccc2c(=O)n1Cc1ccc2c(c1)OCO2	12.4
Cc1c(Br)c([N+](=O)[O-])nn1CC(=O)N1CCN(C23CC4CC(CC(C4)C2)C3)CC1	-38.1
CCCn1c(=O)c2c(nc3n2CCN3Cc2ccco2)n(C)c1=O	-5.94

Structure (SMILES)	hERG current change (%, negative = inhibition) at 10uM [%]
NC(=S)Cc1nc2n(n1)Cc1ccccc1-2	21.6
Cc1ccc(C)c(S(=O)(=O)NCC(c2ccco2)N2CCc3ccccc3C2)c1 (stereo not shown)	-9.3
COc1ccc(CN2CCC(n3nccc3NC(=O)c3ccc4c(c3)OCO4)CC2)cc1C	-80.6
COC(=O)CSc1nnc2n(-c3ccc(OC)cc3)c(=O)c3c4c(sc3n12)CCCCC4	-10.6
COc1ccc(CNC(=O)c2ccc(N3CCC4(CC3)CC(c3ccc(Cl)cc3)=NO4)c([N+](=O)[O-])c2)cc1	9.12
Cc1cnc(CN(C)Cc2c(C(=O)N3CCc4ccccc4C3)nc3ccc(Cl)cn23)[nH]1	-62.6
CC(C)COc1ccc(Br)cc1CNC(C)(C)C.Cl	-41.8
COC(=O)c1ccc2c(=O)n(-c3ccccc3)c(SCN3C(=O)c4ccccc4C3=O)nc2c1	11
COc1ccccc1NCCC(=O)OCC(=O)NCc1ccco1	23.7
O=S(=O)(c1ccc(Cl)cc1)N1CCN(C(=S)Nc2ccccc2F)CC1	2.92
O=S(=O)(Nc1cc(S(=O)(=O)N2CCOCC2)ccc1N1CCCC1)c1cccs1	-4.49
Nc1c(Cl)c(Cl)nc(C(=O)OCC(=O)NC2CCCCC2)c1Cl	-58.2
Cn1c(CN2CCN(C(=O)c3ccccc3Cl)CC2)nc2cc([N+](=O)[O-])ccc21	-70.7
Br.CCCCn1c(=N)n(CC(=O)C(C)(C)C)c2ccccc21	-55
N#C/C(=N\[O-])c1nc(-c2ccccc2)cs1.[K+]	-8.69
COc1ccc(N2CCN(c3nc4ccccn4c(=O)c3/C=C(\C#N)S(=O)(=O)c3ccccc3)CC2)cc1	-2.49
Nc1nc(CN2CCCCCC2)nc(Nc2ccc(F)cc2)n1	-70.8
COc1ccc(/C=C/c2cc(C(F)(F)F)[nH]c(=O)n2)cc1OC	-6.91
COc1ccc(CNS(=O)(=O)CCNC(=O)c2cccc(OC)c2)cc1	-78.1
O=C(N/N=C/c1ccncc1)c1cccc(NC(=O)c2ccccc2Cl)c1	-2.33
CCNC(=S)N1CCN(CCN=CC2=C(O)CC(c3ccco3)CC2=O)CC1 (stereo not shown)	0.166
Cc1cccc(Cn2c(=O)c3c(nc4n3CCCN4Cc3ccccc3)n(C)c2=O)c1	-38.8

Structure (SMILES)	hERG current change (%, negative = inhibition) at 10uM [%]
COc1ccccc1NC(=O)Nc1ccnn1C1CCCCC1	-12.7
COc1ccc(NC(C)=O)cc1NC(=O)CSc1nnc(-c2ccccn2)n1C	-7.69
CC1CC(C)CN(CCCNC(=O)CN2C(=O)CSc3ccc(S(=O)(=O)N4CCOCC4)cc32)C1 (stereo not shown)	15.8
COc1cc2c(cc1OC)C(c1cc(OC)c(OC)cc1[N+](=O)[O-])N(C(C)=O)CC2 (stereo not shown)	26
CCCCOc1ccc(C(=O)N2CCN(CC(=O)Nc3ccc(C)cc3)CC2)cc1OC	-47.1
Cc1ccc(S(=O)(=O)N2CCC(=O)N(CCOC(=O)Nc3cccc(Cl)c3)CC2)cc1	-65.7
Cn1c(=O)c(=O)n(C)c2cc(S(=O)(=O)N3CCC(Cc4ccccc4)CC3)ccc21	-10.9
O=C(Cc1ccccc1)Nc1c2c(nn1-c1cccc(Cl)c1)CS(=O)(=O)C2	-76.2
CS(=O)(=O)Cc1ccc(C(=O)NC2CCN(Cc3ccccc3)C2)cc1 (stereo not shown)	-5.28
CCCN1CCN(C(=O)Cn2c(=O)oc3cc(S(=O)(=O)NCc4ccccc4)ccc32)CC1	-6.53
COc1ccc(CCNC(=O)c2ccc3c(c2)SC2=NS(=O)(=O)CCN23)cc1	-60.4
CCO[C@H]1OC(C(=O)Nc2ccccc2)=C[C@@H](c2cn(C(C)=O)c3ccccc23)[C@@H]1CCCO	-62.5
CCC(CC)C(=O)c1c[nH]c(C(=O)N2CCN(c3ccccc3F)CC2)c1	25.2
O=C(CNc1cccc(S(=O)(=O)N2CCOCC2)c1)Nc1cccc(Br)c1	-21.6
Cc1nc2nc(C)c(CCC(=O)Nc3ccc4c(c3)OCO4)c(C)n2n1	-18
COC(=O)C1=C(c2ccccc2)C[C@@H]2CC[C@H]1N2C(=O)N1CCCCC1	-4.4
C#CCOCCOCCOCCNc1nc(N2CCN(C(=O)[C@H](CCC(=O)O)n3cc(C(N)Cc4ccc(O)cc4)nn3)CC2)nc(N2CCN(C(=O)[C@H](Cc3cc4ccccc4[nH]3)n3cc(C(N)[C@H](C)CC)nn3)CC2)n1.Cl (stereo partly shown)	5.43
COc1ccc(OCC(=O)Nc2ccccc2C(=O)NC2CC2)cc1	-13.4
COc1ccc(CN2CCNC(=O)C2CC(=O)NCCN2CCCCC2=O)c(F)c1 (stereo not shown)	19.1
C/C=C/C1=CC(=O)C[C@H](c2ccc(F)cc2)C1	-34.3
Cc1ccc(S(=O)(=O)c2c(N)n(CCCN(C)C)c3nc4ccccc4nc23)cc1	-59
CC1(C)CC(O)C(C)(C)N1O (stereo not shown)	3.9

Structure (SMILES)	hERG current change (%, negative = inhibition) at 10uM [%]
CCn1c(=O)c(C(=O)CN2CCCc3ccccc32)c(N)n(Cc2ccccc2)c1=O	-6.1
CCCn1c(N2CCN(C)CC2)nc2c1c(=O)[nH]c(=O)n2C	-13.5
OCCC1CN(Cc2ccccn2)CCN1C1CCCC1 (stereo not shown)	9.91
COc1ccc(/C=C(\NC(=O)c2ccc(Cl)cc2)C(=O)NCCCN2CCOCC2)cc1OC	13.9
CCCn1nc2cc(C(=O)NCc3ccc(OC(F)(F)F)cc3)ccc2c1OCC	14.3
CC(C)C(NS(=O)(=O)c1ccc2c(c1)oc(=O)n2C)C(=O)N1CCN(C2CCCCC2)CC1 (stereo not shown)	2.88
OCCN1CCN(c2ncnc3c2c(-c2ccccc2)cn3-c2ccc(F)cc2)CC1	-74.3
COc1ccccc1N1CCN(CC(O)COc2ccc(S(=O)(=O)N3CCOCC3)cc2)CC1.Cl (stereo not shown)	-4.3
CC1C(=O)N2CCCc3cc(S(=O)(=O)N4CCN(c5ccccc5F)CC4)cc1c32 (stereo not shown)	-8.8
O=c1c2ccccc2nc(/C=C/c2ccc([N+](=O)[O-])cc2)n1CCCO	-57.4
O=C(/C=C/c1ccccc1)NC1CC2CCC1C2 (stereo not shown)	5.72
COc1ccc(C(=O)N/C(=C\c2cn(C)c3ccccc23)C(=O)NCCCN2CCOCC2)cc1	4.94
COC(=O)c1cc(C)nc2c1C(=O)C(=O)C=C2N1CCOCC1	-2.1
Cc1ccsc1CN(C(=O)c1ccccc1)C1CCS(=O)(=O)C1 (stereo not shown)	2.16
CCCCN(C)C1CCN(C(=S)Nc2cccc(SC)c2)CC1	-59.8
COc1cccc(CNC(=O)Cc2c(C(=O)O)[nH]c3ccccc23)c1	8.83
Cc1[nH]n(-c2ccccc2)c(=O)c1/C=N/n1c(C)nc2ccccc2c1=O	11.8
COc1ccc(C(=O)N=C2SC3CS(=O)(=O)CC3N2Cc2ccccc2)cc1OC (stereo not shown)	13.3
COc1ccc(OCC(=O)Nc2ccccc2C(=O)N2CCCC2)cc1	-7.38
